Experimental data from the OligoGym collection.

target: KLHL24; assay: pooled miR-30 sensor sort-seq; sequence = guide strand; conditions: shRNA
Further: reference of the scale not given here.

| Sequence | sensor-assay potency score (higher = more potent) |
| --- | --- |
| TTACAGGATCGTAGCACTCAGT | -1.07 |
| TTGCCTTGGTCAGTCCACCGGC | -0.546 |
| TGGATCATAAGATTGAACCTTA | 0.374 |
| TATCAGAACAAGTATTATCATC | -1.27 |
| TATCTATGAATAGTCACACAGC | -1.1 |
| TTCAACTGGATCGTAACAGTAT | -0.312 |
| TTTTGTGACGCCATCTGCCTTT | -0.286 |

target: KLHL5; assay: as above; conditions: shRNA

| Sequence | sensor-assay potency score (higher = more potent) |
| --- | --- |
| TTGACATCTGTGCACACAGTGT | -0.886 |
| TATGCAAATCTGTACAACCTTG | -0.563 |
| TTTGACATCAGGCACTTTGTGC | -0.672 |
| TTTCTCTACATAAATTTGCATA | -0.841 |
| TATCTTTCCACACAGTCTGAGA | -1.09 |
| TAATGTCTGACTACTATTGGAA | -0.622 |
| TTATTGTTGCTTTAAGTCCTTA | -0.543 |
| TAGCACTGCAACACCGAACTGT | 0.529 |
| TGTGTGATCACAATCCACCAGC | -0.62 |
| TTCATTAAAAACTTACAGCATG | -0.802 |
| TAAAATTACATCACACAACTGT | 0.596 |
| TAACATGGGTCGTCTCTCTGGT | 0.867 |

target: KLK5; assay: as above; conditions: shRNA

| Sequence | sensor-assay potency score (higher = more potent) |
| --- | --- |
| TGAACATTCTCAACATCTCTGG | -0.405 |
| TTTCTGACTTAGCACGCTGATA | -1.58 |
| TAGAGAGACACGGTCAGCCCAA | 0.0597 |
| TTGGGCCTTAGCAACAGCGCGG | -0.877 |
| TTGATGATGCGGCTGCTGCTGT | -0.719 |
| AACATTCTCAACATCTCTGGGA | 0.475 |
| ACTCTGAAAACTTTCTTCCTGC | -0.332 |
| TTTTCTGACTTAGCACGCTGAT | -0.837 |
| TTCGTGTAGACACCCGGTCTGT | -0.664 |
| TCTCGGGTAAGCATCCTCGCAC | -0.337 |
| TTGATGGGTCTGACATCTTTAG | -1.51 |

target: KPRP; assay: as above; conditions: shRNA

| Sequence | sensor-assay potency score (higher = more potent) |
| --- | --- |
| TAGACTGGCACTTCACCTGTGT | 0.425 |
| TTGTCGTGGTAGAGGACGCGGG | -1.43 |
| TTTCTGTATAACAAACTGGAGC | -1.23 |
| TGGTCTTAGACTGACATTGAGC | -1.69 |
| TCTTAGACTGACATTGAGCCTG | -0.234 |
| AATCTCAACAGGACACCTCTGT | 0.644 |
| TAGACTGACATTGAGCCTGGCC | 0.158 |
| TTGGTCTCCATGGCCATCCTGA | -0.799 |
| TAGCCCTTGACTGAAACTGGGG | -0.902 |
| TACTGAGGGAAACAGCTGCTGT | -0.994 |
